Common to all, as to experiment: yeast three-hybrid, YBZ-1, SC-Leu-His + 0.5 mM 3-AT, 4 days
Conditions in all cases: tags: N-Gal4 AD-HA kept; label: inside an RPR1-promoter hybrid RNA with tandem MS2 sites; ssRNA

In one test the target is PUM1 PUF domain R3-SNR (Homo sapiens, UniProt Q14671 828-1176, C935S;R936N;Q939R). An outline of the steps:
(§1)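 Each repeat of the Pumilio-1 PUF domain was randomized at its three base-contacting residues, and these libraries were co-expressed from a centromeric plasmid with matching RNA elements in strain YBZ-1. After four days on SC-Leu (input) or SC-Leu-His + 0.5 mM 3-AT (selection), the repeat regions were PCR-amplified and Illumina-sequenced. The interaction score compares variant frequency between input and selection as a log change, computed in log2 with a pseudocount of 1 for absent variants.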

Another test deals with PUM1 PUF domain R7-ENR (Homo sapiens, UniProt Q14671 828-1176, S1079E;E1083R). Summed up: as §1
In a further test the target is PUM1 PUF domain R8-KYK (Homo sapiens, UniProt Q14671 828-1176, N1122K;Q1126K). An outline of the steps: as §1
The target in the next test is PUM1 PUF domain R8-GHR (Homo sapiens, UniProt Q14671 828-1176, N1122G;Y1123H;Q1126R). Summed up: as §1
For a further test, the target named is PUM1 PUF domain R8-RYW (Homo sapiens, UniProt Q14671 828-1176, N1122R;Q1126W). An outline of the steps:
as §1

The target of another test is PUM1 PUF domain R1-KLC (Homo sapiens, UniProt Q14671 828-1176, S863K;R864L;Q867C). Summed up: as §1
The next test addresses PUM1 PUF domain R5-PRS (Homo sapiens, UniProt Q14671 828-1176, C1007P;Q1011S). Summed up: as §1
In a further test the target is PUM1 PUF domain R5-KYC (Homo sapiens, UniProt Q14671 828-1176, C1007K;R1008Y;Q1011C). An outline of the steps:
as §1

A further test has as its target PUM1 PUF domain R5-MYC (Homo sapiens, UniProt Q14671 828-1176, C1007M;R1008Y;Q1011C). Summed up: as §1
For another test, the target named is PUM1 PUF domain R5-KWA (Homo sapiens, UniProt Q14671 828-1176, C1007K;R1008W;Q1011A). An outline of the steps:
as §1

“GGCUAGAACUAGUGGAUCCCCCGGCGCCCGGCGGCUCGAGCCCGGGUAAGUGUAAGUAGUCUGCAUGCCGCCGGGCGCCAUGCCUGCAGGUCGACUCUAGAAAACAUG”: in the test with PUM1 PUF domain R3-SNR, the binding signal is 0.8 log2 enrichment (interaction score).
“GGCUAGAACUAGUGGAUCCCCCGGCGCCCGGCGGCUCGAGCCCGGGUAAGUCUAAAUAGUCUGCAUGCCGCCGGGCGCCAUGCCUGCAGGUCGACUCUAGAAAACAUG”: the binding signal in the test with PUM1 PUF domain R7-ENR was 3.14 log2 enrichment (interaction score).
Consider “GGCUAGAACUAGUGGAUCCCCCGGCGCCCGGCGGCUCGAGCCCGGGUAAGCGUAAAUAGUCUGCAUGCCGCCGGGCGCCAUGCCUGCAGGUCGACUCUAGAAAACAUG”, for which the binding signal with PUM1 PUF domain R8-KYK is 3.86 log2 enrichment (interaction score); in the test with PUM1 PUF domain R8-GHR it was 3.27 log2 enrichment (interaction score); with PUM1 PUF domain R8-RYW, 5.69 log2 enrichment (interaction score).
With “GGCUAGAACUAGUGGAUCCCCCGGCGCCCGGCGGCUCGAGCCCGGGUAAGUGUAAAUUGUCUGCAUGCCGCCGGGCGCCAUGCCUGCAGGUCGACUCUAGAAAACAUG”, the binding signal in the test with PUM1 PUF domain R1-KLC is 5.07 log2 enrichment (interaction score).
Take “GGCUAGAACUAGUGGAUCCCCCGGCGCCCGGCGGCUCGAGCCCGGGUAAGUGUAAUUAGUCUGCAUGCCGCCGGGCGCCAUGCCUGCAGGUCGACUCUAGAAAACAUG”: in the test with PUM1 PUF domain R3-SNR, the binding signal is 3.93 log2 enrichment (interaction score).
Regarding “GGCUAGAACUAGUGGAUCCCCCGGCGCCCGGCGGCUCGAGCCCGGGUAAGUGUAAAUAGUCUGCAUGCCGCCGGGCGCCAUGCCUGCAGGUCGACUCUAGAAAACAUG”, the binding signal was 2.92 log2 enrichment (interaction score) with PUM1 PUF domain R8-KYK; 4.36 log2 enrichment (interaction score) with PUM1 PUF domain R5-PRS; 1.48 log2 enrichment (interaction score) in the test with PUM1 PUF domain R8-GHR; 4.31 log2 enrichment (interaction score) with PUM1 PUF domain R8-RYW; 5.13 log2 enrichment (interaction score) with PUM1 PUF domain R5-KYC.
“GGCUAGAACUAGUGGAUCCCCCGGCGCCCGGCGGCUCGAGCCCGGGUAAGUGUUAAUAGUCUGCAUGCCGCCGGGCGCCAUGCCUGCAGGUCGACUCUAGAAAACAUG”: the binding signal with PUM1 PUF domain R5-MYC was 2.86 log2 enrichment (interaction score); with PUM1 PUF domain R5-KYC, 5.51 log2 enrichment (interaction score).
Consider “GGCUAGAACUAGUGGAUCCCCCGGCGCCCGGCGGCUCGAGCCCGGGUAAGUGUGAAUAGUCUGCAUGCCGCCGGGCGCCAUGCCUGCAGGUCGACUCUAGAAAACAUG”, for which the binding signal was 1.55 log2 enrichment (interaction score) in the test with PUM1 PUF domain R5-PRS, 2.43 log2 enrichment (interaction score) with PUM1 PUF domain R5-KWA and 4.74 log2 enrichment (interaction score) with PUM1 PUF domain R5-MYC.

The values above are taken from article PMC8384837, “Expanding the binding specificity for RNA recognition by a PUF domain”.
